Unmarked numbers belong to inactive results. Results filed as inconclusive are left out. A call without a number means that no potency is given here. Active and inactive are the calls of the source. Unless noted, calls follow the shape of the dose curve; as a rule, active = well fitted curve in the direction sought with a large enough effect in the repeat runs; inconclusive = weak or mixed curves; inactive = no such curve, though single readings can be large; an effect the other way counts as inactive or inconclusive.
Assays:
[1] = qHTS assay to identify small molecule antagonists of the estrogen related receptor (ERR) signaling pathway from Tox21 library - cell viability counter screen (AID 1224834); also: nearly all actives have a fitted effect of over 30% in size
Procedure, shortened: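 ERR cells, 2,000/well; 6 h settle at 37 C/5% CO2; pin-tool compound transfer in DMSO; 17.5 h at 37 C; CellTiter-Fluor, 30 min; fluorescence intensity.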

[2] = qHTS assay to identify small molecule agonists of the constitutive androstane receptor (CAR) signaling pathway - cell viability counter screen (AID 1224836); also: nearly all actives have a fitted effect of over 45% in size
Procedure, shortened: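 Cell viability multiplexed with the CAR agonist screen: CellTiter-Fluor fluorescence after 23 hr at 37 C. HepG2-CYP2B6-hCAR cells got compounds at 15 concentrations with PK11195 at 0.75 uM final.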

[3] = qHTS assay to identify small molecule antagonists of the constitutive androstane receptor (CAR) signaling pathway - cell viability counter screen (AID 1224837); also: nearly all actives have a fitted effect of over 45% in size
Procedure, shortened: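 Viability was measured with CellTiter-Fluor in a HepG2 line carrying stably transfected hCAR and a CYP2B6-2.2kb construct. Cells were exposed for 23 hr at 37 C to 15 compound concentrations with 50 nM CITCO as agonist.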

[4] = target: Nuclear receptor subfamily 1 group I member 3 (Homo sapiens) (UniProt Q14994); test: qHTS assay to identify small molecule antagonists of the constitutive androstane receptor (CAR) signaling pathway (AID 1224838);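 also: HepG2 cells stably expressing hCAR with CYP2B6 luciferase reporter stimulated by CITCO; nearly all actives have a fitted effect of over 40% in size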; also: potency is read from the fitted curve at half-maximal effect
Procedure, shortened: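 Antagonist mode used CITCO at a final 50 nM to activate CAR in human hepatoma HepG2 cells carrying stable hCAR and a 2.2 kb CYP2B6 promoter-luciferase construct. Compounds were tested at 15 concentrations over 24 h, with luminescence as the end point.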

[5] = qHTS assay to identify small molecule antagonists of the estrogen related receptor signaling pathway with the pleiotropic PPARgamma coactivator (PGC) from Tox21 10K library - cell viability counter screen (AID 1224840; active = well fitted cell-killing curve with a large enough effect in the repeat runs, not every such curve was filed as active; also: nearly all actives have a fitted effect of over 40% in size)
Procedure, shortened: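 Multiplexed viability counter screen in the PGC/ERR cell line: cells treated with DMSO-dissolved compounds for 17.5 hours at 37 C, then viability measured as CellTiter-Fluor fluorescence.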

[6] = qHTS assay to identify small molecule antagonists of the estrogen related receptor signaling pathway with the pleiotropic PPARgamma coactivator (PGC) from Tox21 10K library (AID 1224841; call rule not given here; also: actives are mostly falling curves and most rising ones were filed inactive; nearly all actives have a fitted effect of over 50% in size)
Procedure, shortened: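 Steps: plate 2,000 PGC/ERR cells per well; incubate 6 h at 37 C with 5% CO2; transfer compounds from DMSO stocks by pin tool; incubate 18 h at 37 C; add One-Glo; measure luminescence 30 min later.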

[7] = qHTS assay to identify small molecule agonists of the estrogen related receptor signaling pathway with the pleiotropic PPARgamma coactivator (PGC) from Tox21 10K library (AID 1224842); also: nearly all actives have a fitted effect of over 15% in size; also: potency is read from the fitted curve at half-maximal effect
Procedure, shortened: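 Luminescence from One-Glo (30 min, room temperature) measured after PGC/ERR cells had 18 h at 37 C with pinned compound (23 nL in DMSO). Cells had been seeded at 2,000 per well and pre-incubated 6 h.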

[8] = target: Thyrotropin receptor (Homo sapiens) (UniProt P16473); test: qHTS assay to identify small molecule agonists of the thyroid stimulating hormone receptor (TSHR) signaling pathway (AID 1224843; calls by dose curve; also: nearly all actives have a fitted effect of over 45% in size)
Procedure, shortened: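 A cell-based cAMP HTRF format was run in TSHR-transfected HEK293 cells, 800 per well. Treatment: 30 min, room temperature. Detection: 1 h with labelled cAMP and anti-cAMP cryptate. Concentration-response over 15 points, three replicates.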

[9] = qHTS assay to identify small molecule agonists of H2AX (AID 1224845; active = well fitted activation curve with a large enough effect in the signal ratio in the repeat runs, not every such curve was filed as active; the % refers to the signal ratio; also: potency is read from the fitted curve at half-maximal effect)
Procedure, shortened: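 Phospho-H2AX Ser139 measured by HTRF (ex 320 nm; em 665 and 620 nm) after 24 hr antibody incubation. Compounds, 15 concentrations, 0.76% DMSO, were applied to CHO-K1 cells for 3hr at 37C before lysis.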

[10] = qHTS assay to identify small molecule agonists of the estrogen related receptor (ERR) signaling pathway from Tox21 library (AID 1224849; calls by dose curve; also: nearly all actives have a fitted effect of over 15% in size); conditions: ERR reporter cell line, ONE-Glo luciferase, 18 h; at 92.4 µM (top of the series) unless noted
Procedure, shortened: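 Cells carrying the ERR reporter were plated and allowed to settle for 6 h, exposed to library compounds for 18 h at 37 C, then lysed with ONE-Glo and luminescence measured.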

[11] = qHTS RealTime-Glo MT Cell Viability Assay in HepG2 cells - 24 hour (AID 1224867); also: nearly all actives have a fitted effect of over 50% in size
Procedure, shortened: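 HepG2 suspension premixed with RealTime-Glo reagents is plated at 600 cells per well and left 5 h at 37 C/5% CO2. Compounds in DMSO then go in, and bioluminescence reflecting viable cell number is recorded over 40 h.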

[12] = A CellTox Green Cytotoxicity Assay to monitor cytotoxicity in HEK293 cells - 0 hour (AID 1224869); also: nearly all actives have a fitted effect of over 50% in size
Procedure, shortened: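 Cells (HEK293, 600/well) and dye reagent are dispensed together. After 5 h at 37 C, 23 nL compound is pinned in. Plates stay at 37 C for 40 h with fluorescence read at 0h, 8h, 16h, 24h, 32h and 40h.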

[13] = qHTS assay to identify small molecule agonists of the hypoxia (HIF-1) signaling pathway - cell viability counter screen (AID 1224844; calls by dose curve; also: nearly all actives have a fitted effect of over 50% in size)
Procedure, shortened: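 Cytotoxicity was measured in parallel with the HRE-driven beta-lactamase readout: after 17 hrs of compound exposure at 37C, HRE-bla ME-180 cells received CellTiter-Glo and luminescence was recorded 30 min later.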

[14] = qHTS assay to identify small molecule agonists of the hypoxia (HIF-1) signaling pathway (AID 1224846; active = well fitted activation curve with a large enough effect in the signal ratio in the repeat runs, not every such curve was filed as active; the % refers to the signal ratio)
Procedure, shortened: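 Compounds from the Tox21 10K library, dissolved in DMSO, are tested for induction of a hypoxia response element–controlled beta-lactamase reporter in ME-180 cells. Exposure lasts 17 hrs at 37C after a 5 hr settling period, followed by CCF4-AM FRET substrate.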

[15] = qHTS assay to identify small molecule antagonists of the estrogen related receptor (ERR) signaling pathway from Tox21 library (AID 1224848); also: nearly all actives have a fitted effect of over 50% in size; also: potency is read from the fitted curve at half-maximal effect
Procedure, shortened: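 ERR cell line, 2,000 cells/well. 6 h settle, then compound (DMSO) added; 18 h at 37 C; ONE-Glo luminescence after 30 min RT.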

[16] = target: Nuclear receptor subfamily 1 group I member 3 (Homo sapiens) (UniProt Q14994); test: qHTS assay to identify small molecule agonists of the constitutive androstane receptor (CAR) signaling pathway (AID 1224839); also: nearly all actives have a fitted effect of over 15% in size; also: potency is read from the fitted curve at half-maximal effect
Procedure, shortened: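 Luminescent ONE-Glo read-out after 24 hr, 37 C exposure of double-stable HepG2-CYP2B6-hCAR reporter cells to a 15-point compound series, in the presence of 0.75 uM PK11195 (final).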

[17] = qHTS RealTime-Glo MT Cell Viability Assay in HEK293 cells - 32 hour (AID 1224868); also: nearly all actives have a fitted effect of over 50% in size; also: potency is read from the fitted curve at half-maximal effect
Procedure, shortened: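 Reads taken at 0, 8, 16, 24, 32 and 40 h from the same wells. HEK293 cells (600/well) carried RealTime-Glo reagents from seeding, with compound added after a 5 h settle at 37 C.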

[18] = target: Luciferin 4-monooxygenase (Photinus pyralis) (UniProt P08659); test: qHTS assay to identify small molecule inhibitors of firefly luciferase (AID 1224835); also: nearly all actives have a fitted effect of over 25% in size; also: potency is read from the fitted curve at half-maximal effect
Procedure, shortened: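 Inhibition of purified Photinus luciferase is measured by luminescence. Substrate levels (D-luciferin, ATP) sit at their KM values. Each compound is tested in a concentration series.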

[19] = qHTS assay to identify small molecule agonists of H2AX - cell viability counter screen (AID 1224847; calls by dose curve;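 also: wild-type CHO-K1 cells; top concentration of the series differs between compounds; nearly all actives have a fitted effect of over 30% in size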)
Procedure, shortened: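 Counter-screen for viability: CellTiter-Glo ATP luminescence read after 3 h compound treatment (15-point titration, 0.76% DMSO final) of CHO-K1 cells at 37C, with 30 min room-temperature reagent incubation.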

Chain of Nuclear receptor subfamily 1 group I member 3 (Homo sapiens) (Q14994 whole entry, looked up): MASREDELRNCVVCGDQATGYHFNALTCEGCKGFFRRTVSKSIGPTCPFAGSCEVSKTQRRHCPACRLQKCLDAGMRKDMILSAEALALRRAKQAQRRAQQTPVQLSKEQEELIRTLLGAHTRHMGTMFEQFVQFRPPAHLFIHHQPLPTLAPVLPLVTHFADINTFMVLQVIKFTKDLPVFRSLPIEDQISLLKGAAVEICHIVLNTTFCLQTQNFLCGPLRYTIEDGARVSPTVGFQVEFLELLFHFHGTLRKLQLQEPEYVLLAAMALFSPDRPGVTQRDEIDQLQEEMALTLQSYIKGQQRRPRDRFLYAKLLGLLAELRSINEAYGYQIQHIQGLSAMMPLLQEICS
Chain of Luciferin 4-monooxygenase (Photinus pyralis) (P08659 whole entry, looked up): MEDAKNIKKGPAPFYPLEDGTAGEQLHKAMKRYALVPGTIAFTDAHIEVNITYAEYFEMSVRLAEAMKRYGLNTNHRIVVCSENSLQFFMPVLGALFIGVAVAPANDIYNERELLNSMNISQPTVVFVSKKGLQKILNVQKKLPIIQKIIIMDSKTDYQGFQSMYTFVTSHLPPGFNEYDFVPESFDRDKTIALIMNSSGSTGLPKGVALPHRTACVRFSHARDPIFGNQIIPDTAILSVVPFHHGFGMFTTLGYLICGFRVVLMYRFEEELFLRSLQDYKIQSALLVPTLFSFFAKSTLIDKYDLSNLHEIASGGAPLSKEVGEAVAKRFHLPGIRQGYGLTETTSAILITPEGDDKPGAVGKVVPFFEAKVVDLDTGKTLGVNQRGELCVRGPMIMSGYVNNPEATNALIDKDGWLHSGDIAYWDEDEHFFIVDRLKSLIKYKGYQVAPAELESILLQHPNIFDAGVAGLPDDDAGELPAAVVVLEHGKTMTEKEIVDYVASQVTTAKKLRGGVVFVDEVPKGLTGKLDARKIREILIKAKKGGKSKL
Chain of Thyrotropin receptor (Homo sapiens) (P16473 whole entry, looked up): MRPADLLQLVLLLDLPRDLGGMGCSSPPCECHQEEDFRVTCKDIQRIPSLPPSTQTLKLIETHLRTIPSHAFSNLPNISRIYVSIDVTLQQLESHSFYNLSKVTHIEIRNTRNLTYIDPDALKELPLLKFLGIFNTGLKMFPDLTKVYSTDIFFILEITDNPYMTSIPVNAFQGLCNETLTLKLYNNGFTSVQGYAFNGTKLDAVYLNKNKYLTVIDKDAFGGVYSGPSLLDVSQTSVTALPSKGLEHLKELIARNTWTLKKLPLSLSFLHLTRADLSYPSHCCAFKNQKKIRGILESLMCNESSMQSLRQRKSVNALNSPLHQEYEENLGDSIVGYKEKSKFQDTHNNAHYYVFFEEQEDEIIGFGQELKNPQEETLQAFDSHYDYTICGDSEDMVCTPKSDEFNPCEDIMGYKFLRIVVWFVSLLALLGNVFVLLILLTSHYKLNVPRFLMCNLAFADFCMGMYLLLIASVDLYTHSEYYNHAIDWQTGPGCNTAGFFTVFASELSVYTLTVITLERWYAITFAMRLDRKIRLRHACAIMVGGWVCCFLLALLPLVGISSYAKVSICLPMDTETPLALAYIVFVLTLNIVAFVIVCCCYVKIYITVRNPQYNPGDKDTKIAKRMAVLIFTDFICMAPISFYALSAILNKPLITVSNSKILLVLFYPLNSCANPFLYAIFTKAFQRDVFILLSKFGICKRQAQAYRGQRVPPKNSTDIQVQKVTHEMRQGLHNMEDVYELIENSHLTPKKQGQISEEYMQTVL

Structure (SMILES) | Potency [1] | Potency [2] | Potency [3] | Potency [4] | Potency [5] | Potency [6] | Potency [7] | Potency [8] | Potency [9] | activity change, positive = activation [10] | outcome [11] | Potency [12] | Potency [13] | outcome [14] | Potency [15] | Potency [16] | Potency [17] | Potency [18] | Potency [19]
CCN(CCCCOC(=O)c1ccc(OC)c(OC)c1)C(C)Cc1ccc(OC)cc1 (stereo not given) | inactive | inactive | inactive | inactive | inactive | inactive | inactive | inactive | inactive | -16.6% [at 42.5 µM] | inactive | inactive |  |  |  |  |  |  | 
Clc1cc(Cl)c2c(c1)N=C1CCCCCN1C2 | inactive | inactive | inactive | inactive | inactive | inactive | inactive |  | inactive | 2.85% [at 42.5 µM] | inactive | inactive | inactive | inactive | inactive |  |  |  | 
O=C1OC(=O)C2CC=CCC12 (stereo not given) | inactive | inactive | inactive | inactive | inactive |  |  | inactive | inactive |  | inactive | inactive |  | inactive |  | inactive | inactive |  | 
C[C@]12CCC(=O)C=C1[C@@H]1C[C@@H]1[C@H]1[C@@H]3[C@@H]4C[C@@H]4[C@@]4(CCC(=O)O4)[C@@]3(C)CC[C@@H]12 | inactive | inactive | inactive | inactive | inactive |  | inactive |  | inactive | -43.4% [at 42.5 µM] | inactive | inactive | inactive | inactive | 26.6 µM (active) | inactive |  |  | 
Cc1c(-c2cccnc2)c2ccccc2n1CCCCC(=O)O | inactive | inactive | inactive | inactive | inactive | inactive |  |  | inactive | -5.77% | inactive |  | inactive | inactive | inactive |  | inactive |  | 
COc1ccc(/C=C/S(=O)(=O)NC(=O)c2ccc(C)cc2Cl)cc1 | inactive | inactive |  |  | inactive |  |  | inactive | inactive |  | inactive | inactive | inactive |  |  |  | inactive | 79.6 µM (active) | inactive
Cc1c(N=C=O)cccc1N=C=O | inactive | inactive | inactive | inactive | inactive |  |  | inactive | inactive |  | inactive | inactive | inactive |  |  |  | inactive |  | 
CC(=O)Nc1cccc(N)c1 | inactive | inactive |  |  | inactive | inactive | inactive | inactive | inactive | -3.33% | inactive | inactive | inactive | inactive | inactive |  |  | inactive | inactive
Nc1nc(Cl)nc2c1ncn2[C@H]1C[C@H](O)[C@@H](CO)O1 | inactive | inactive | inactive | 121 nM (active) | inactive |  |  |  | 14.1 µM (active) |  | inactive | inactive | inactive |  |  | inactive | inactive |  | 
CC(C)(C)c1ccc(CCC=O)cc1 | inactive | inactive | inactive | inactive | inactive |  |  |  | inactive |  | inactive | inactive | inactive | inactive |  | inactive | inactive |  | inactive
C[C@H](CN1CCCC1)C(=O)c1ccc(C(F)(F)F)cc1 | inactive | inactive |  |  | inactive |  |  | inactive | inactive |  |  | inactive | inactive | inactive |  | inactive |  | inactive | inactive
CC(C)NC(=O)c1ccccc1N | inactive | inactive | inactive | inactive | inactive |  |  | inactive | inactive |  | inactive | inactive |  | inactive |  |  | inactive |  | inactive
CCCCCCC/C=C/C=O | inactive | inactive | inactive | inactive | inactive |  |  | inactive | inactive |  | inactive |  | inactive | inactive |  | inactive | inactive |  | inactive
O=[N+]([O-])c1ccccc1CCO | inactive | inactive |  |  | inactive |  |  | inactive | inactive |  | inactive | inactive |  | inactive |  |  |  | inactive | 
Nc1ccc(C(=O)Oc2ccccc2)c(O)c1 | inactive | inactive | inactive | inactive | inactive | inactive | 13.3 µM (active) | inactive | inactive | 83.9% [at 42.5 µM] (active) | inactive | inactive | inactive | inactive | inactive |  | inactive |  | inactive
COC(=O)/C=C/C(C)=C\C=C\C(C)=C\C=C\C=C(C)\C=C\C=C(C)\C=C\C(=O)O |  | inactive |  | inactive | inactive | inactive | inactive | inactive | inactive | 4.73% | inactive | inactive | inactive | inactive | inactive |  | inactive |  | inactive
Oc1ccc(CCNCCCCCCNCCc2ccccc2)cc1O |  | inactive | inactive | inactive | inactive | inactive | inactive |  |  | -19.4% [at 42.5 µM] | inactive | inactive |  | inactive |  | inactive | 26.8 µM (active) | inactive | inactive
Nc1ccccc1Nc1ccccc1 |  | inactive |  | inactive |  |  |  |  |  |  | inactive | inactive | inactive | inactive |  | 54.6 µM (active) |  |  | 
CS(C)=O | inactive | inactive |  |  | inactive |  |  |  | inactive |  | inactive |  | inactive | inactive |  |  |  |  | 
CCCCCCOC(=O)c1ccccc1 | inactive | inactive |  | inactive | inactive | inactive | inactive | inactive | inactive | 5.95% | inactive | inactive |  |  | inactive | inactive |  |  | inactive

From PubChem BioAssay (Tox21)
